Among all 39,000 compounds or so, about 3,300 (8.5%) were called active. This is one part of a sample in which actives are shown more often than they occur.
These molecules were tested on HepG2 (assay: cytotoxicity call (relative viability < 0.9)). Settings: 10 µM.
`C[C@H](CO)N1C[C@H](C)[C@@H](CN(C)Cc2ccc(C(=O)Nc3ccccc3N)cc2)OCCCC[C@H](C)Oc2ccc(N(C)C)cc2C1=O` was tested, and the cytotoxicity call was “inactive”. For `C[C@H](CO)N1C[C@H](C)[C@@H](CN(C)Cc2ccc(Cl)c(Cl)c2)Oc2ccc(NC(=O)Cc3cn(C)c4ccccc34)cc2CC1=O`, the cytotoxicity call was “inactive”. In the case of `COc1ccc(C#Cc2cccc(-c3nc(C(=O)N[C@@H]4CCN(Cc5ccccc5)C4)cc4c3[C@@H](CCO)N(S(=O)C(C)(C)C)C4)c2)cc1OC` (some centres not stated), the cytotoxicity call is reported as “inactive”. In the case of `C[C@@H]1CCCCO[C@H](CN(C)Cc2ccccc2)[C@@H](C)CN([C@@H](C)CO)C(=O)c2cc(NC(=O)Nc3ccccc3)ccc2O1`, the cytotoxicity call is reported as “inactive”. For `C=CCOC(=O)[C@H]1[C@@H]2C(=O)O[C@@H](c3ccccc3)[C@@H](c3ccccc3)N2[C@@H](c2ccc(OCCOC(=O)[C@H]3C[C@H]4C(=O)N[C@@H](CC(C)C)C(=O)N4[C@H]3c3ccc(O)cc3)cc2)[C@]12C(=O)Nc1ccc(I)cc12`, the cytotoxicity call was “inactive”. `C[C@@H]1CN([C@@H](C)CO)C(=O)c2cccc(NC(=O)Nc3ccc(C(F)(F)F)cc3)c2O[C@@H]1CN(C)S(=O)(=O)c1ccc(F)cc1` was tested, and the cytotoxicity call was “inactive”. In the case of `COc1ccc(CN2C[C@@H](C)[C@H](OC)CN(C)C(=O)c3ccc(NC(=O)c4nc5ccccc5s4)cc3OC[C@H]2C)cc1`, the cytotoxicity call is reported as “inactive”. For `CC(C)CC#Cc1ccc2c(c1)O[C@H](CN(C)C(=O)Cc1ccccn1)[C@@H](C)CN([C@H](C)CO)S2(=O)=O`, the cytotoxicity call was “inactive”. `C[C@@H]1CN([C@H](C)CO)C(=O)c2cc(NC(=O)Nc3cccc4ccccc34)ccc2O[C@@H](C)CCCCO[C@H]1CN(C)Cc1ccc(C(F)(F)F)cc1` was tested, and the cytotoxicity call was “inactive”. For `CCCCNc1ccc(C(=O)OCCOCCOCCOCCOCCOCCOCCOCCOCCOC)cc1`, the cytotoxicity call was “inactive”. For `CO[C@@H]1CN(C)C(=O)c2cc(NS(C)(=O)=O)ccc2OC[C@H](C)N(C(=O)C2CCCCC2)C[C@H]1C`, the cytotoxicity call was “inactive”. With `Cc1noc(C)c1NC(=O)Nc1ccc2c(c1)C(=O)N([C@H](C)CO)C[C@H](C)[C@H](CN(C)Cc1ccc(-c3ccccc3)cc1)O2` the cytotoxicity call was “inactive”. `O=C(c1ccc(S(=O)(=O)N2CCCCCC2)cc1)N(Cc1cccnc1)c1nc2c(F)cc(F)cc2s1` was tested, and the cytotoxicity call was “inactive”. In the case of `C[C@@H]1CCCCO[C@H](CN(C)CC2CCCCC2)[C@@H](C)CN([C@H](C)CO)C(=O)c2cc(NC(=O)Nc3ccc(C(F)(F)F)cc3)ccc2O1`, the cytotoxicity call is reported as “active”. For `COc1ccccc1CNC(=O)C[C@H]1C[C@H]2c3cc(NC(=O)C4CCOCC4)ccc3O[C@H]2[C@H](CO)O1`, the cytotoxicity call was “inactive”. `C[C@@H]1CCCCO[C@@H](CN(C)C(=O)C2CCCCC2)[C@@H](C)CN([C@H](C)CO)C(=O)c2cc(NS(=O)(=O)c3cccs3)ccc2O1` was tested, and the cytotoxicity call was “active”. For `N=C1SCCN1CC(=O)O`, the cytotoxicity call was “inactive”. In the case of `CC(C)NC(=O)Nc1ccc2c(c1)CC(=O)N([C@@H](C)CO)C[C@@H](C)[C@@H](CN(C)Cc1ccc(Oc3ccccc3)cc1)O2`, the cytotoxicity call is reported as “inactive”. For `C[C@H]1CN([C@@H](C)CO)C(=O)Cc2cc(NS(=O)(=O)c3ccc(F)cc3)ccc2O[C@H]1CN(C)Cc1ccc(-c2ccccc2)cc1`, the cytotoxicity call was “inactive”. For `C[C@@H]1CN([C@H](C)CO)C(=O)c2cc(NC(=O)Nc3ccc(C(F)(F)F)cc3)ccc2O[C@H]1CN(C)Cc1ccccc1`, the cytotoxicity call was “active”. `C[C@@H]1CCCCO[C@H](CN(C)CC2CCCCC2)[C@H](C)CN([C@H](C)CO)C(=O)c2cc(NC(=O)Nc3ccc4c(c3)OCO4)ccc2O1` was tested, and the cytotoxicity call was “inactive”. `C[C@@H]1CN([C@@H](C)CO)C(=O)c2cc(NC(=O)NC3CCCCC3)ccc2O[C@@H]1CN(C)Cc1ccc(-c2ccccc2)cc1` was tested, and the cytotoxicity call was “active”. `CN1C(=O)[C@@H]2[C@@H]3C[C@H]4[C@@H](O[C@H]1[C@H]42)[C@H]3O` was tested, and the cytotoxicity call was “inactive”. In the case of `C[C@@H]1CCCCO[C@@H](CN(C)S(=O)(=O)c2cccs2)[C@H](C)CN([C@H](C)CO)C(=O)c2cc(NC(=O)c3ccccc3)ccc2O1`, the cytotoxicity call is reported as “active”. With `C[C@H](CO)N1C[C@H](C)[C@H](CN(C)C(=O)Nc2cccc3ccccc23)Oc2ccc(NC(=O)Cn3cnnn3)cc2CC1=O` the cytotoxicity call was “inactive”. In the case of `C[C@@H]1CCCCO[C@@H](CN(C)Cc2ccc(C(=O)O)cc2)[C@@H](C)CN([C@H](C)CO)C(=O)c2cc(NC(=O)Nc3cccc4ccccc34)ccc2O1`, the cytotoxicity call is reported as “inactive”. `NC(=O)CCN1CCn2c1nc1ccccc12` was tested, and the cytotoxicity call was “inactive”.

Source: the antibiotic and cytotoxicity screens of Wong et al. (2023)
